PubChem BioAssay (Tox21)
Calls of active or inactive are those of the source. Unless noted, calls come from the whole dose curve; as a rule, active = well fitted curve in the direction sought with a large enough effect in the repeat runs; inconclusive = weak or mixed curves; inactive = no such curve, though single readings can be large; an effect the other way counts as inactive or inconclusive.

Tests used:
[1] = qHTS assay to identify small molecule antagonists of the glucocorticoid receptor (GR) signaling pathway - cell viability counter screen (AID 720693); details: GR-bla HeLa viability, CellTiter-Glo luminescence, 18 h, with 5 nM dexamethasone present; series mostly up to 58.5 µM; note: nearly all actives have a fitted effect of over 55% in size
[2] = qHTS assay for identifying genotoxic compounds that show differential cytotoxicity against isogenic chicken DT40 cell lines with known DNA damage response pathways - wild type cell line (AID 743012); details: DT40 wild type chicken cells viability, CellTiter-Glo, 40 h; series mostly up to 68.4 µM; note: nearly all actives have a fitted effect of over 60% in size; note: potency is the fitted concentration of half-maximal effect
In short: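 Endpoint: CellTiter-Glo luminescence, 30 min RT. Cells: wild type DT40, 300/well. Exposure: compounds in DMSO, 40 h, 37 C/5% CO2, after ~0.5 h pre-incubation.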

[3] = qHTS assay for identifying genotoxic compounds that show differential cytotoxicity against isogenic chicken DT40 cell lines with known DNA damage response pathways - Rev3 mutant cell line (AID 743014); details: chicken DT40 Rev3-/- viability, CellTiter-Glo, 40 h; series mostly up to 68.4 µM; note: nearly all actives have a fitted effect of over 55% in size; note: potency is the fitted concentration of half-maximal effect
[4] = qHTS assay for identifying genotoxic compounds that show differential cytotoxicity against isogenic chicken DT40 cell lines with known DNA damage response pathways - Rad54/Ku70 mutant cell line (AID 743015); details: DT40 Rad54/Ku70 mutant viability, CellTiter-Glo, 40 h; series mostly up to 66.8 µM; note: nearly all actives have a fitted effect of over 60% in size; note: potency is the fitted concentration of half-maximal effect
[5] = qHTS assay to identify small molecule antagonists of the androgen receptor (AR) signaling pathway - cell viability counter screen (AID 743033; note: nearly all actives have a fitted effect of over 45% in size); details: AR-bla HEK293 viability, CellTiter-Glo luminescence, 16 h; series mostly up to 58.5 µM
[6] = qHTS assay to identify small molecule antagonists of the androgen receptor (AR) signaling pathway using the MDA cell line - cell viability counter screen (AID 743041; note: nearly all actives have a fitted effect of over 45% in size); details: MDA-kb2 viability, CellTiter-Fluor, 16 h, cells co-treated with R1881 androgen agonist; series mostly up to 70.3 µM
In short: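 Viability read by CellTiter-Fluor fluorescence in the same wells as the antagonist screen, added after 15.5 h of a 16 h, 37C exposure. Human breast carcinoma MDA-kb2 AR-luc cells, compounds co-dosed with agonist R1881.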

[7] = qHTS assay to identify small molecule antagonists of the thyroid receptor (TR) signaling pathway - cell viability counter screen (AID 743064); details: GH3.TRE-Luc viability, CellTiter-Fluor, 24 h; series mostly up to 70.3 µM; note: nearly all actives have a fitted effect of over 50% in size
In short: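 GH3.TRE-Luc cells, 4 h pre-plating; cpd + T3 1 nM final; 37 °C 23.5 h; CellTiter-Fluor 30 min; fluorescence read.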

[8] = qHTS assay to identify small molecule antagonists of the thyroid receptor (TR) signaling pathway (AID 743065); details: GH3.TRE-Luc, T3-stimulated luciferase inhibition, 23.5 h; series mostly up to 70.3 µM; note: nearly all actives have a fitted effect of over 55% in size
In short: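 Antagonism measured as loss of luciferase signal in GH3 cells stably carrying a TRE-luciferase reporter, co-treated with compound and T3 (1 nM final) for 23.5 h at 37 C. Viability was read in the same well by CellTiter-Fluor.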

[9] = test system: thyroid hormone receptor (rat, GH3 cells); assay: qHTS assay to identify small molecule agonists of the thyroid receptor (TR) signaling pathway (AID 743066; calls by dose curve); details: GH3.TRE-Luc cells, TR agonist luciferase, 24 h; series mostly up to 83.9 µM
[10] = target: Estrogen receptor (Homo sapiens) (UniProt P03372); assay: qHTS assay to identify small molecule antagonists of the estrogen receptor alpha (ER-alpha) signaling pathway (AID 743069; active = well fitted curve in the direction sought with a large enough effect in the signal ratio in the repeat runs, not every such curve was filed as active; inconclusive = weak or mixed curves, or effect the other way; inactive = no such curve, though single readings can be large or run the other way; the % refers to the signal ratio); details: HEK293 ER-alpha-UAS-bla, beta-lactamase ratio, antagonist mode; series mostly up to 69.4 µM
In short: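 Antagonist mode: compounds in DMSO were co-added with 17beta-estradiol to ER-alpha-bla HEK293 cells (2% charcoal-stripped serum) and left 18 h at 37C. Reporter inhibition was measured as FRET fluorescence after 2 h LiveBLAzer substrate at room temperature.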

[11] = qHTS assay to identify small molecule antagonists of the estrogen receptor alpha (ER-alpha) signaling pathway - cell viability counter screen (AID 743074; calls by dose curve;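 note: HEK293 cells carrying ER-alpha-UAS-bla reporter stimulated with 17beta-estradiol; nearly all actives have a fitted effect of over 45% in size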); details: ERalpha-bla HEK293 viability, CellTiter-Glo luminescence, 18 h; series mostly up to 69.4 µM
[12] = target: Estrogen receptor (Homo sapiens) (UniProt P03372); assay: qHTS assay to identify small molecule agonists of the estrogen receptor alpha (ER-alpha) signaling pathway (AID 743075; calls by dose curve;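 note: HEK293 GripTite cells with ER-alpha and UAS-driven beta-lactamase reporter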; note: potency is the fitted concentration of half-maximal effect); details: HEK293 ER-alpha-UAS-bla, beta-lactamase FRET ratio, 18 h; series mostly up to 70.1 µM
[13] = target: Estrogen receptor (Homo sapiens) (UniProt P03372); assay: qHTS assay to identify small molecule agonists of the estrogen receptor alpha (ER-alpha) signaling pathway using the BG1 cell line (AID 743079); details: BG1Luc4E2 cells, ERE-luciferase agonist, 22 h; series mostly up to 70.3 µM; note: nearly all actives have a fitted effect of over 20% in size; note: potency is the fitted concentration of half-maximal effect
[14] = qHTS assay to identify small molecule antagonists of the estrogen receptor alpha (ER-alpha) signaling pathway using the BG1 cell line (AID 743080; calls by dose curve;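 note: BG1 cells stimulated with 17beta-estradiol alongside compound; nearly all actives have a fitted effect of over 25% in size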); details: BG1Luc4E2 ERE-luciferase antagonist mode, luminescence; series mostly up to 70.3 µM
In short: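 Seeding, 24 h rest, compound transfer from DMSO, 17beta-estradiol addition, 21.5 h incubation, CellTiter-Fluor (30 min, 37 C), then ONE-Glo (30 min, room temperature): this sequence was run on BG1-Luc-4E2 reporter cells.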

[15] = qHTS assay to identify small molecule antagonists of the estrogen receptor alpha (ER-alpha) signaling pathway using the BG1 cell line - cell viability counter screen (AID 743081); details: BG1Luc4E2 viability, CellTiter-Fluor, 22 h; series mostly up to 70.3 µM;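 note: compound given together with 17beta-estradiol as the ER stimulus; nearly all actives have a fitted effect of over 45% in size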
Aromatase (Homo sapiens) = Aromatase (Homo sapiens) (UniProt P11511); assay: qHTS assay to identify aromatase inhibitors (AID 743083); details: MCF-7 aro ERE, testosterone-driven ERE luciferase, 24 h; series mostly up to 70.3 µM; note: nearly all actives have a fitted effect of over 55% in size
[16] = target: Androgen receptor (Homo sapiens) (UniProt P10275); assay: qHTS assay to identify small molecule agonists of the androgen receptor (AR) signaling pathway (AID 743036; active = well fitted activation curve with a large enough effect in the signal ratio in the repeat runs, with a control signal flat, not every such curve was filed as active; inconclusive = weak or mixed curves, or effect the other way; inactive = no such curve, though single readings can be large or run the other way; the % refers to the signal ratio); details: HEK293 AR-UAS-bla GripTite, beta-lactamase FRET ratio, 16 h; series mostly up to 62.4 µM
In short: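 AR-bla HEK293 cells, 2,000/well; 4 h preincubation 37C/5% CO2; compound (DMSO) 16 h at 37C; LiveBLAzer B/G FRET substrate 2 h RT; fluorescence intensity read-out.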

[17] = target: Androgen receptor (Homo sapiens) (UniProt P10275); assay: qHTS assay to identify small molecule agonists of the androgen receptor (AR) signaling pathway using the MDA cell line (AID 743040; note: nearly all actives have a fitted effect of over 20% in size); details: MDA-kb2 AR-luc cells, MMTV luciferase, 16 h, stronger effect = higher value; series mostly up to 70.3 µM
In short: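 Luciferase agonist assay: 16 h compound exposure at 37C without CO2 in MDA-kb2 AR-luc cells, whose MMTV promoter responds to both AR and GR. Luminescence measured after 30 min room-temperature incubation with ONE-Glo.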

[18] = target: Androgen receptor (Homo sapiens) (UniProt P10275); assay: qHTS assay to identify small molecule antagonists of the androgen receptor (AR) signaling pathway using the MDA cell line (AID 743042; note: nearly all actives have a fitted effect of over 55% in size); details: MDA-kb2 AR-luc, MMTV luciferase, R1881 antagonist, 16 h; series mostly up to 70.3 µM
In short: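 Antagonist mode: compounds plus R1881 agonist added to MDA-kb2 AR-luc cells, incubated 16 h at 37C. Luciferase reporter luminescence quantified, with multiplexed CellTiter-Fluor readout for cell viability.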

[19] = target: Androgen receptor (Homo sapiens) (UniProt P10275); assay: qHTS assay to identify small molecule antagonists of the androgen receptor (AR) signaling pathway (AID 743035; active = well fitted inhibition curve with a large enough effect in the signal ratio in the repeat runs, not every such curve was filed as active; inconclusive = weak or mixed curves, or effect the other way; inactive = no such curve, though single readings can be large or run the other way; the % refers to the signal ratio); details: HEK293 AR-UAS-bla, R1881-stimulated, beta-lactamase FRET, 16 h; series mostly up to 58.5 µM
In short: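 R1881 agonist challenge of a HEK293 UAS-beta-lactamase AR reporter line in the presence of compound (16 h, 37C); signal taken as FRET fluorescence after 2 h with LiveBLAzer B/G substrate at room temperature.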

Measured: Potency

Sequence of Estrogen receptor (Homo sapiens) (P03372 whole entry, looked up): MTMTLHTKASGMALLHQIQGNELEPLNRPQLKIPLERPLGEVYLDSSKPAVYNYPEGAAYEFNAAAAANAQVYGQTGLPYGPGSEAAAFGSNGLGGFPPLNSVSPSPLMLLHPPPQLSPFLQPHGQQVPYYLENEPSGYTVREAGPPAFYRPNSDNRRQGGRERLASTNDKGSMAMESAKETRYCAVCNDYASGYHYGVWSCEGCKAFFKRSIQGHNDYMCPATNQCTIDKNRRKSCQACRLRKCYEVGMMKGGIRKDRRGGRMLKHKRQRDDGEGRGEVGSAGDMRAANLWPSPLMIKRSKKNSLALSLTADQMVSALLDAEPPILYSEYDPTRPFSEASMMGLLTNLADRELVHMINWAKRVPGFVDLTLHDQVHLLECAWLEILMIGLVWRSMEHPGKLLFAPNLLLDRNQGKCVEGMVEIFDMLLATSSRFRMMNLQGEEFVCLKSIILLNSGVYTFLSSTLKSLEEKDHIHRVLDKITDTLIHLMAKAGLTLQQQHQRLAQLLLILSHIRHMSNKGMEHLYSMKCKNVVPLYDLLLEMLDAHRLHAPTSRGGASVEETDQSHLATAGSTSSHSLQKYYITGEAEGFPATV
Sequence of Androgen receptor (Homo sapiens) (P10275 whole entry, looked up): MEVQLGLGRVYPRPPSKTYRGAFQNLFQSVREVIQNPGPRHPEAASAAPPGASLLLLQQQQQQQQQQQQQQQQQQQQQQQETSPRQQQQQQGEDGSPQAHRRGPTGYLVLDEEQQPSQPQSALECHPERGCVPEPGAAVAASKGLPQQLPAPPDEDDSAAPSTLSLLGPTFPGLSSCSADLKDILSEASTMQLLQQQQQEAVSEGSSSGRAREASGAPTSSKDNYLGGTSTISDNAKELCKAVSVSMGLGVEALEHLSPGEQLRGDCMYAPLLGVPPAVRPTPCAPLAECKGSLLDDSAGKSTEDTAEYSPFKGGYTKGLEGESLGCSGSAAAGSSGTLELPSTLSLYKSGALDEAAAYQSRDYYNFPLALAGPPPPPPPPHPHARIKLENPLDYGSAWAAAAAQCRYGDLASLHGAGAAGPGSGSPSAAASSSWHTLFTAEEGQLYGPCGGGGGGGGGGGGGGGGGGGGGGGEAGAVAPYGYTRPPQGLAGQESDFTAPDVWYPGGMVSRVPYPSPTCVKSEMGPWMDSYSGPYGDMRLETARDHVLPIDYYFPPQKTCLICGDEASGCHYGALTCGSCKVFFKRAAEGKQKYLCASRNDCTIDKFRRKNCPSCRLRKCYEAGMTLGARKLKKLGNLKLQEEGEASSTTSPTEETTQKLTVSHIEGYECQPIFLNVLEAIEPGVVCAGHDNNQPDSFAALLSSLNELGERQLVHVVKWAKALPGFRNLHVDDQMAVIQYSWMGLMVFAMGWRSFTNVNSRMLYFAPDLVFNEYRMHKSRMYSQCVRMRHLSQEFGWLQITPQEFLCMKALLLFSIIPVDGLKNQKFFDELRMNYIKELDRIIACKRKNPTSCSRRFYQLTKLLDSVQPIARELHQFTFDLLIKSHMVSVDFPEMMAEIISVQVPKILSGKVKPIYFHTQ
Sequence of Aromatase (Homo sapiens) (P11511 whole entry, looked up): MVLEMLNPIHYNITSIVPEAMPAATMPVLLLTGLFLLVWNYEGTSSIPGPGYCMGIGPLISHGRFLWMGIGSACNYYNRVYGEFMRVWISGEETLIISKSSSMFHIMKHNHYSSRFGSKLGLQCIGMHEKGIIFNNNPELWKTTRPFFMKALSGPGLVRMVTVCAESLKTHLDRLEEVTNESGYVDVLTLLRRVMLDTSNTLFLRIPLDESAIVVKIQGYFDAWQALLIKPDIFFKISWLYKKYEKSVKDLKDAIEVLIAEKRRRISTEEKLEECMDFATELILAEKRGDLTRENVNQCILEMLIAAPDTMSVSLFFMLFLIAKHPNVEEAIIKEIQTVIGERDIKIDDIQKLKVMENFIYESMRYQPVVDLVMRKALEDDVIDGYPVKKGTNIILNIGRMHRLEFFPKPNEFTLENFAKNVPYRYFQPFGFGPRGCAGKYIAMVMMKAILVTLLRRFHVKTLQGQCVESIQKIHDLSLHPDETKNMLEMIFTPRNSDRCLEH

OCCC(F)(F)C(F)(F)C(F)(F)C(F)(F)C(F)(F)C(F)(F)F
not listed: [16] | [17] | [18] | [19]
inactive: all other assays above

CC(C)OC(=O)C(C(=O)OC(C)C)=C1SC=CS1
active: [2] 23.7 µM | [3] 26.6 µM | [4] 23.7 µM
not listed: [7] | [10] | [12] | [13] | [14] | [19]
inactive: all other assays above

NNC(=O)OCc1ccccc1
not listed: [7]
inactive: all other assays above

CC(C)CC(O)Cc1ccccc1 (configuration not stated)
not listed: [13]
inactive: all other assays above

C=C(C)C(=O)OCCCC
not listed: [10] | [12] | [13] | [14] | [16] | [17]
inactive: all other assays above

CC(=O)Nc1ccc(OCCOCCOc2ccc(NC(C)=O)cc2)cc1
not listed: [16] | [17] | [18] | [19]
inactive: all other assays above

O=P(O)(O)C(O)(Cc1cccnc1)P(=O)(O)O
not listed: [16] | [17] | [18] | [19]
inactive: all other assays above

Cc1ccc(Br)cc1
not listed: [16] | [17] | [18] | [19]
inactive: all other assays above

C=CCN1CCc2nc(N)sc2CC1
not listed: [6] | [10] | [12] | [13] | [14]
inactive: all other assays above

C/C=C/C(=O)CCCC
not listed: [16] | [17] | [18] | [19]
inactive: all other assays above

CC/C=C\CCOC(=O)c1ccccc1
not listed: [8] | [9] | [19]
inactive: all other assays above

CC/C=C/CCCCCCCCCCOC(C)=O
active: [3] 43.3 µM
not listed: [16] | [17] | [18] | [19]
inactive: all other assays above

CCCCCCCOC(C)=O
active: [13] 48.6 µM
not listed: [16] | [17] | [18] | [19]
inactive: all other assays above

CC/C=C\CCCCCCCCCCOC(C)=O
not listed: [16] | [17] | [18] | [19]
inactive: all other assays above

CN(C)CCC[C@@]1(c2ccc(F)cc2)OCc2cc(C#N)ccc21
not listed: [16] | [17] | [18] | [19]
inactive: all other assays above

O=C(c1ccccc1)c1cccc(O)c1
active: [12] 49.7 µM [inconclusive] | [13] 15.6 µM
not listed: [10] | [14] | [16] | [17] | [19]
inactive: all other assays above

Cc1ccc2cccnc2c1
inactive: all assays above
